# Measured values reported in PubChem BioAssay.
# Records with an inconclusive call do not appear. The source made the active and inactive calls. Unless noted, no cut-off is given here; in the data, nearly all actives have AC50 up to about 30 µM.
# Tests used:
# [1] = growth inhibition of DIPG glioma cells, dose response, cell-based, JHH-DIPG-1, MIPE4.0, CellTiter-Glo, qHTS (AID 1347062; cut-off not given, nearly all actives have AC50 up to about 27 µM;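 for AC50: cells exposed to compound for two days before readout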); conditions: JHH-DIPG-1 viability, CellTiter-Glo ATP luminescence
# [2] = growth inhibition of DIPG glioma cells, dose response, cell-based, SU-DIPG-IV, MIPE4.0, CellTiter-Glo, qHTS (AID 1347063); conditions: SU-DIPG-IV viability, CellTiter-Glo ATP luminescence;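 note: compound exposure lasted 48 hours before the viability readout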
# [3] = SU-DIPG-VI glioma cell viability, MIPE4.0 library, CellTiter-Glo luminescence, qHTS (AID 1347066); conditions: CellTiter-Glo ATP luminescence;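 note: cells exposed to compound for 48 hours before readout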
# [4] = LFS_MB_P medulloblastoma growth inhibition, cell-based, chromothripsis tumors, cisplatin or BGB combos (AID 1671449; in the data active = inhibition above about 80%;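 note: cells exposed for 96 hours; 0% = vehicle DMSO and 100% = killing by high DMSO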); conditions: LFS_MB_P medulloblastoma cells
# [5] = HDN33 neuroblastoma growth inhibition, cell-based, chromothripsis tumors, cisplatin or BGB combos (AID 1671450; in the data active = inhibition above about 80%;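 note: cells exposed to compound for four days; 0% = vehicle DMSO and 100% = cell killing by high DMSO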); conditions: HDN33 neuroblastoma cells, stronger effect = higher value
# [6] = ICB984 medulloblastoma cell growth inhibition, synergistic combos for chromothripsis tumors, cisplatin or BGB combos (AID 1671451; call rule not given here;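 note: cells exposed for 96 hours before readout; 0% = vehicle DMSO and 100% = killing by high DMSO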); conditions: ICB984 medulloblastoma cells, drug combinations, stronger effect = higher value
# [7] = HTB85 osteosarcoma cell growth inhibition, synergistic combos for chromothripsis tumors, BGB or cisplatin IC20 combos (AID 1671453; in the data active = inhibition above about 80%;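 note: cells exposed for 96 hours before readout; 0% = vehicle DMSO and 100% = high DMSO killing control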); conditions: HTB85 osteosarcoma cells, drug combinations, stronger effect = higher value
# [8] = MDA-MB-436 breast carcinoma cell growth inhibition, synergistic combos for chromothripsis tumors, BGB or cisplatin combos (AID 1671458; call rule not given here;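 note: cells exposed for 96 hours; 0% = vehicle DMSO and 100% = killing by high DMSO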); conditions: MDA-MB-436 breast carcinoma growth inhibition, drug combinations, stronger effect = higher value
# [9] = growth inhibition of BT084 medulloblastoma cells, cell-based, ICGC_MB145, cisplatin and BGB IC40 combos (AID 1671461; in the data active = inhibition above about 80%;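 note: cells exposed to drugs for 96 hours; 0% = vehicle DMSO and 100% = high DMSO full killing control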); conditions: drug combinations, stronger effect = higher value
# [10] = growth inhibition of RCMB18 medulloblastoma cells, cell-based, cisplatin and BGB IC40 combos (AID 1671462; in the data active = inhibition above about 80%;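 note: cells exposed to compound for four days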); conditions: stronger effect = higher value
# [11] = growth inhibition of CRL1545 osteosarcoma cells, cell-based, cisplatin and BGB IC20 combos (AID 1671464; in the data active = inhibition above about 80%;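 note: cells exposed to compound for 96 hours before readout; 0% = vehicle DMSO and 100% = high DMSO killing control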); conditions: stronger effect = higher value
# [12] = growth inhibition of DIPG glioma cells, dose response, cell-based, SU-DIPG-XIII, MIPE5.0, CellTiter-Glo, qHTS (AID 1347064; cut-off not given, nearly all actives have AC50 up to about 23 µM;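 for AC50: cells exposed to compound for 48 hours before the viability read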); conditions: SU-DIPG-XIII viability, CellTiter-Glo ATP luminescence
# [13] = JHH-DIPG-1 glioma cell viability, MIPE5.0 library, CellTiter-Glo luminescence, qHTS (AID 1347067; cut-off not given, nearly all actives have AC50 up to about 26 µM;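 note: cells exposed to compound for 48 hours before readout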); conditions: JHH-DIPG-1 glioma viability, CellTiter-Glo ATP luminescence
# [14] = SU-DIPG-XXV glioma cell viability, MIPE5.0 library, qHTS (AID 1347068; cut-off not given, nearly all actives have IC50 up to about 30 µM;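 for IC50: cells exposed to compound for 48 hours before viability readout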)
# [15] = viability loss in pontine glioma line – cell-based, SU-DIPG-XXV, MIPE5.0, CellTiter-Glo, qHTS, dose response (AID 1347065; cut-off not given, nearly all actives have AC50 up to about 26 µM;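 note: cells exposed to compound for 48 hours before ATP readout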); conditions: CellTiter-Glo ATP luminescence
# [16] = sensitizers of A549 cells to miR-34 induction, primary screen, imaging, A549 dox-inducible miR-34, nuclei and caspase counts (AID 1347080;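 active = compounds whose cell count with miR-34 switched on is under 0.7 times the count with it off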); conditions: A549 miR-34 inducible, Hoechst nuclei count, 48 h
# [17] = survival rescue of mitochondrial mutant cells in low glucose, primary screen, MELAS cybrids, Rieske KO mouse fibroblasts, CellTiter-Glo (AID 1508586;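 active = mean z-score across replicates of 1.96 or higher in either the MELAS or the Rieske mutant cell line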;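 note: z relative to plate mean and SD of compound and empty wells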)
# [18] = measured here: with BGB IC20 combination, at 0.5 µM
# [19] = measured here: with cisplatin IC20 combination, at 0.5 µM
# [20] = stronger effect = lower value, cell number ratio, induced over uninduced
# [21] = measured here: relative caspase fold change +Dox/-Dox
# [22] = measured here: total cells with miR-34 induction, stronger effect = lower value
# [23] = measured here: total cells without miR-34 induction
# [24] = MELAS cybrid survival, CellTiter-Glo 48 h, stronger effect = higher value
# [25] = Rieske KO mouse fibroblast survival, CellTiter-Glo 72 h
smiles,measurement,setting,value
Cc1cn([C@@H]2O[C@H](CO)[C@@H](O)[C@@H]2F)c(=O)[nH]c1=O,outcome,[1],inactive
same,outcome,[2],inactive
same,outcome,[3],inactive
same,inhibition,"[4]; at 0.5 µM, stronger effect = higher value",-22.2% (inactive)
same,inhibition,"[4]; measured here: combination with BGB IC20, at 0.005 µM",-21.4%
same,inhibition,"[4]; measured here: combination with BGB IC40, at 0.005 µM",24.6%
same,inhibition,"[4]; measured here: combination with BGB IC40, at 0.05 µM",-36.4%
same,inhibition,"[4]; measured here: combination with cisplatin, at 0.5 µM, stronger effect = higher value",-29.1%
same,inhibition,"[4]; measured here: combination with cisplatin, at 5 µM, stronger effect = higher value",-25.8%
same,inhibition,"[5]; BGB combo, at 5 µM",-42.9%
same,inhibition,[5]; at 0.5 µM,15.9% (inactive)
same,inhibition,"[5]; cisplatin combo, at 5 µM",-14%
same,inhibition,[5]; [18],25%
same,inhibition,[5]; [19],22.2%
same,inhibition,"[5]; single agent, at 5 µM",-22.6%
same,inhibition,"[6]; BGB IC20 combo, at 0.005 µM",-11.3%
same,inhibition,"[6]; BGB IC40 combo, at 0.005 µM",-20.8%
same,inhibition,"[6]; BGB IC40 combo, at 0.05 µM",-28.4%
same,inhibition,[6]; at 0.5 µM,-27.1% (inactive)
same,inhibition,"[6]; cisplatin combo, at 0.05 µM",-35%
same,inhibition,"[6]; cisplatin combo, at 0.5 µM",-33.8%
same,inhibition,"[6]; cisplatin combo, at 5 µM",-27.5%
same,inhibition,"[6]; measured here: 5 uM single agent, at 5 µM",-20.1%
same,inhibition,[7]; at 0.5 µM,7.88% (inactive)
same,inhibition,"[7]; measured here: with BGB IC20, at 0.5 µM",40.2%
same,inhibition,"[7]; measured here: with BGB IC20, at 5 µM",-1.08%
same,inhibition,"[7]; measured here: with cisplatin IC20, at 0.5 µM",-7.9%
same,inhibition,"[7]; measured here: with cisplatin IC20, at 5 µM",-2.9%
same,inhibition,"[7]; single agent, at 5 µM",6.67%
same,inhibition,[8]; at 0.5 µM,-24.5% (inactive)
same,inhibition,"[8]; measured here: BGB combination, at 0.5 µM",-21.7%
same,inhibition,"[8]; measured here: BGB combination, at 5 µM",-19.5%
same,inhibition,"[8]; measured here: cisplatin combination, at 0.5 µM",-37.4%
same,inhibition,"[8]; measured here: cisplatin combination, at 5 µM",-37%
same,inhibition,[9]; at 0.5 µM,-12.8% (inactive)
same,inhibition,"[9]; cisplatin combination, at 0.5 µM",3.7%
same,inhibition,"[9]; cisplatin combination, at 5 µM",-127%
same,inhibition,"[9]; measured here: BGB IC40 combination 0.05 uM, at 0.05 µM",-18.9%
same,inhibition,"[9]; single agent, at 5 µM",-21.7%
same,inhibition,[10]; at 0.5 µM,-23.1% (inactive)
same,inhibition,"[10]; cisplatin combo, at 5 µM",-15.5%
same,inhibition,"[10]; measured here: BGB IC40 combination, at 0.05 µM",-13.9%
same,inhibition,"[10]; measured here: combination with cisplatin, at 0.5 µM",-19%
same,inhibition,"[10]; single agent, at 5 µM",-12.7%
same,inhibition,[11]; at 0.5 µM,12.7% (inactive)
same,inhibition,[11]; [18],6.33%
same,inhibition,[11]; [19],14.6%
same,inhibition,"[11]; single agent, at 0.05 µM",-20.4%
same,inhibition,"[11]; single agent, at 5 µM",5.83%
C=CC(=O)Nc1cccc(Nc2nc(NC3CCC(N(C)C)CC3)nc3c2ncn3C(C)C)c1 (stereo not given),AC50,[1],0.187 µM (active)
same,AC50,[2],0.0235 µM (active)
c1ccc(CNc2nc(N3CCOc4ccccc43)nc3c2CCCC3)cc1,outcome,[1],inactive
same,AC50,[12],16.6 µM (active)
COc1cc(C(=O)N2CCC(N3CCN(C)CC3)CC2)ccc1Nc1ncc2c(n1)N(C)c1ccccc1C(=O)N2C,AC50,[1],16.6 µM (active)
same,AC50,[2],16.6 µM (active)
same,AC50,[13],18.6 µM (active)
same,IC50,[14],20.9 µM (active)
N#Cc1c(C2CCNCC2)cc(-c2c(O)cccc2OCC2CC2)nc1N,AC50,[1],23.5 µM (active)
same,AC50,[2],13.2 µM (active)
same,IC50,[14],20.9 µM (active)
CNC1[C@@H](O)C(O[C@@H]2C(O)C(O[C@H]3O[C@H]([C@@H](C)NC)CC[C@H]3N)[C@@H](N)C[C@H]2N)OC[C@]1(C)O (stereo not given in full),outcome,[1],inactive
same,outcome,[2],inactive
same,outcome,[3],inactive
O=c1[nH]nc(OCCCc2ccc(Cl)cc2)c(NCc2cccnc2)c1Br,AC50,[1],23.5 µM (active)
same,AC50,[2],18.7 µM (active)
same,AC50,[3],18.7 µM (active)
C[C@H](c1ccc(F)cc1CCCC(=O)O)N(c1cc(F)ccc1F)S(=O)(=O)c1ccc(Cl)cc1,outcome,[1],inactive
same,outcome,[2],inactive
same,outcome,[3],inactive
same,outcome,[13],inactive
same,outcome,[14],inactive
CCCCOCCOc1nc(-c2ccc(C(=O)O)c(F)c2)sc1C,outcome,[1],inactive
same,outcome,[12],inactive
same,outcome,[13],inactive
same,outcome,[14],inactive
COc1cc(Cl)cn2c(-c3cccc(NC4CNC4)n3)cnc12,outcome,[1],inactive
same,outcome,[3],inactive
CCCn1c(=O)c2[nH]c(-c3cnn(Cc4cccc(C(F)(F)F)c4)c3)nc2n(CC)c1=O,outcome,[1],inactive
same,AC50,[15],13.2 µM (active)
same,outcome,[3],inactive
same,outcome,[14],inactive
COCCOC(=O)C1=C(C)NC2=C(C(=O)CC(c3ccccc3OC)C2)C1c1cccc(O)c1 (stereo not given),outcome,[1],inactive
same,outcome,[3],inactive
same,outcome,[14],inactive
CN[C@@H]1[C@@H](O)[C@@H](O[C@@H]2[C@@H](O)[C@H](O[C@H]3O[C@H](CN)[C@@H](O)[C@H](O)[C@H]3O)[C@@H](N)C[C@H]2NC(=O)[C@@H](O)CN)OC[C@]1(C)O,outcome,[1],inactive
same,outcome,[2],inactive
same,outcome,[3],inactive
COc1ccc(-c2c(-c3ccc(O)cc3O)n[nH]c2C)cc1,outcome,[1],inactive
same,outcome,[12],inactive
same,outcome,[15],inactive
same,outcome,[3],inactive
same,outcome,[14],inactive
same,fold change,[16]; [20],0.931 (inactive)
same,fold change,[16]; [21],0.724
same,cell count,[16]; [22],7090
same,cell count,[16]; [23],7620
same,z-score,[17]; [24],0.614 (inactive)
same,z-score,[17]; [25],-0.216
O=C(Nc1nc2ccccc2n1CCN1CCOCC1)c1cccc([N+](=O)[O-])c1,AC50,[1],14.8 µM (active)
same,AC50,[2],10.5 µM (active)
same,outcome,[14],inactive
same,fold change,[16]; [20],0.827 (inactive)
same,fold change,[16]; [21],1.35
same,cell count,[16]; [22],5540
same,cell count,[16]; [23],6700
CC(=O)NC(C)c1ccc(Oc2ccc(OC(C)C)cc2)cc1 (stereo not given),outcome,[1],inactive
same,outcome,[3],inactive
CC(C)N(CC[C@H](c1ccccc1)c1cc(CO)ccc1O)C(C)C,outcome,[1],inactive
same,outcome,[2],inactive
same,outcome,[3],inactive
COc1ccc(CCC(=O)Nc2nc3ccc(Cl)cc3s2)cc1OC,outcome,[1],inactive
same,outcome,[13],inactive
same,outcome,[14],inactive
same,fold change,[16]; [20],0.879 (inactive)
same,fold change,[16]; [21],0.345
same,cell count,[16]; [22],7570
same,cell count,[16]; [23],8610
same,z-score,[17]; [24],1.34 (inactive)
same,z-score,[17]; [25],-0.214
CN(C)C(=O)[C@H](O)[C@H](Cc1ccccc1)NC(=O)c1cc2cc(Cl)ccc2[nH]1,AC50,[2],4.18 µM (active)
same,outcome,[12],inactive
same,outcome,[15],inactive
same,outcome,[13],inactive
same,outcome,[14],inactive
same,fold change,[16]; [20],0.925 (inactive)
same,fold change,[16]; [21],1.42
same,cell count,[16]; [22],8280
same,cell count,[16]; [23],8950
CC(C)NC(=O)COc1cccc(-c2nc(Nc3ccc4[nH]ncc4c3)c3ccccc3n2)c1,AC50,[12],5.9 µM (active)
same,AC50,[15],5.25 µM (active)
